Shown are actives, neighbours in structure and some others; about 13% of the full set was active somewhere.
USP17 inh = inhibitors of human USP17 deubiquitinase | AID 1645855, 2021 | purified USP17, Ub-rhodamine cleavage fluorescence, 3 h | actives 6.5% (n = 47,000) | inhibition, % at 50 µM | Ubiquitin carboxyl-terminal hydrolase 17-like protein 5 (Homo sapiens), A8MUK1
USP10 inh = inhibitors of human USP10 deubiquitinase; purified USP10, Ub-rhodamine fluorescence, 60 min; inhibition, % at 20 µM; Ubiquitin carboxyl-terminal hydrolase 10 (Homo sapiens), Q14694; actives 1.1% (n = 47,000); AID 1645856, 2021
USP8 block = inhibitors of human USP8 deubiquitinase; Ubiquitin carboxyl-terminal hydrolase 8 (Homo sapiens), P40818; purified USP8, Ub-rhodamine cleavage fluorescence, 30 min; inhibition, % at 20 µM; actives 4.2% (n = 47,000); AID 1645853, 2021
USP30 block = inhibitors of human USP30 deubiquitinase; purified USP30, Ub-rhodamine cleavage fluorescence; inhibition, % at 25 µM; actives 5.3% (n = 47,000)
USP28 inh = inhibitors of human USP28 deubiquitinase; Ubiquitin carboxyl-terminal hydrolase 28 (Homo sapiens), Q96RU2; purified USP28, Ub-rhodamine cleavage fluorescence, 30 min; inhibition, % at 25 µM; actives 3% (n = 47,000)
An asterisk follows results filed as active. Rule as the data show it: active = inhibition above about 30%; inactive = the rest.

`CCn1cc2c(n1)C(COC)CN(C(=O)c1cc(C)nn1CC)C2` (stereo not drawn) gave USP17 inh 65*, USP10 inh 1, USP8 block -95, USP30 block 54* and USP28 inh 25.
For CC(C)(C)c1nn(-c2ccccc2)c2[nH]c(=O)c(CNCc3ccc4c(c3)OCO4)cc12 the results were USP17 inh 26, USP10 inh -1, USP8 block 80*, USP30 block -20 and USP28 inh 8.
COc1ccc(CN2CCC([C@@H]3C[C@H](C(F)(F)F)n4ncnc4N3)CC2)cc1OC was read as USP17 inh 1, USP10 inh -2, USP8 block 0, USP30 block 10 and USP28 inh 3.
For CCCCCCCCCCCCCCCCCC(=O)N[C@@H]1C[C@@H](O)[C@@H](O)NC(=O)[C@@H]2[C@@H](O)[C@@H](C)CN2C(=O)[C@H]([C@@H](C)O)NC(=O)[C@H]([C@H](O)[C@@H](O)c2ccc(O)cc2)NC(=O)[C@@H]2C[C@@H](O)CN2C(=O)[C@H]([C@@H](C)O)NC1=O the results were USP17 inh 20, USP10 inh 10, USP8 block 15, USP30 block 49* and USP28 inh 38*.
Screening Cc1cn[nH]c1C1COCCN1S(=O)(=O)c1ccc(F)cc1 (stereo not drawn) returned USP17 inh 10, USP10 inh 0, USP8 block 10, USP30 block 18 and USP28 inh -5.
For Cc1cccc2c1N(CC(=O)N1CCC3(CC1)OCCO3)C(=O)C1CCCN1C2=O (stereo not drawn) the results were USP17 inh 4, USP10 inh 2, USP8 block 0, USP30 block 6 and USP28 inh 0.
For O=C(CCCCCn1c(=O)c2sccc2n(CC(=O)c2ccc(Cl)c(Cl)c2)c1=O)NCc1ccc2c(c1)OCO2 the results were USP17 inh 20, USP10 inh 46*, USP8 block 89*, USP30 block 6 and USP28 inh 3.
`O=C(COC(=O)C1CCCCC1)Nc1ccc(Oc2ccccc2)cc1` gave USP17 inh 31*, USP10 inh 12, USP8 block 11, USP30 block 28 and USP28 inh 11.
For Cc1ccc(S(=O)(=O)N2CCCC(c3[nH]ncc3C(=O)N(C)C)C2)cc1 (stereo not drawn) the results were USP17 inh -1, USP10 inh -1, USP8 block -4, USP30 block 6 and USP28 inh 8.
CC(C)(C)c1nn(-c2ccccc2)c2[nH]c(=O)c(CNC3CC3)cc12 was read as USP17 inh 22, USP10 inh 6, USP8 block 82*, USP30 block -36 and USP28 inh -9.
Cc1ccc(-c2cc(C(=O)N3CCc4ccccc4C3)nn2C2CCS(=O)(=O)C2)cc1 (stereo not drawn) was read as USP17 inh 9, USP10 inh 9, USP8 block 8, USP30 block 31* and USP28 inh 16.
For CCc1nc(SCC(=O)Nc2ccc(Cl)cc2Cl)c2oc3ccccc3c2n1 the results were USP17 inh 3, USP10 inh 0, USP8 block 12, USP30 block -45 and USP28 inh 1.
`Cc1cc(NC(=O)COc2ccc3oc4ccccc4c3c2)no1` gave USP17 inh 78*, USP10 inh 6, USP8 block -2, USP30 block 21 and USP28 inh 5.
For N#CC1(c2nc3ccccc3[nH]2)Cc2ccccc2N2CCCCC21 (stereo not drawn) the results were USP17 inh -58, USP10 inh -8, USP8 block -65, USP30 block -350 and USP28 inh -82.
CC(OC(=O)c1ccc2ncsc2c1)C(=O)Nc1ccc2c(c1)OCCO2 (stereo not drawn) was read as USP17 inh -2, USP10 inh 16, USP8 block 28, USP30 block -15 and USP28 inh 18.
For O=C(CCSc1ccccc1)Nc1ccc(Oc2ccccc2)cc1 the results were USP17 inh 42*, USP10 inh 13, USP8 block 13, USP30 block 5 and USP28 inh 3.
`COc1cc(O)c2c(=O)cc(C)oc2c1CC=C(C)C` gave USP17 inh 38*, USP10 inh 10, USP8 block 7, USP30 block 31* and USP28 inh 30.
For O=C(Cc1ccccc1)N1CCN(c2ccnc3cc(Cl)ccc23)CC1 the results were USP17 inh -2, USP10 inh 0, USP8 block -42, USP30 block 20 and USP28 inh 2.
`Cn1c(=O)c(Cl)nc2c(OCc3ccccc3)nc(N)nc21` gave USP17 inh 6, USP10 inh 0, USP8 block -1, USP30 block 14 and USP28 inh 12.
`CC(=O)OCC(=O)N1C[C@H](Oc2ccccn2)[C@H]2C[C@@H]1Cc1c2[nH]c2ccccc12` gave USP17 inh -36, USP10 inh -3, USP8 block 4, USP30 block -104 and USP28 inh -7.
`Cc1noc(-c2ccc(=O)n(Cc3cccc(C(F)(F)F)c3)c2)n1` gave USP17 inh -1, USP10 inh -2, USP8 block -6, USP30 block -8 and USP28 inh 4.
For COc1c(C(O)CC(C)C)ccc(Oc2c(O)cc(C)cc2C=O)c1C(=O)O (stereo not drawn) the results were USP17 inh 44*, USP10 inh 23, USP8 block 7, USP30 block 10 and USP28 inh 24.
For COc1ccccc1NS(=O)(=O)c1ccc2oc(SCC(=O)N3CCc4ccccc4C3)nc2c1 the results were USP17 inh 22, USP10 inh 13, USP8 block 20, USP30 block 25 and USP28 inh 7.
`O=C(Cc1cc(-c2ccc(F)cc2)on1)NCc1ccccc1` gave USP17 inh 60*, USP10 inh 7, USP8 block 6, USP30 block 0 and USP28 inh -4.
Screening Cc1ccc(-n2nnc(C(=O)NCC3CCCO3)c2N)c(C)c1 (stereo not drawn) returned USP17 inh 5, USP10 inh 0, USP8 block 10, USP30 block 0 and USP28 inh 2.
Screening Cc1ccc(NC(=O)c2cc(-c3cccnc3)n[nH]2)cc1F returned USP17 inh 40*, USP10 inh 26, USP8 block 99*, USP30 block 49* and USP28 inh 34*.
Screening CCn1c(CC(=O)Nc2cccc(C)c2)nnc1SCC(=O)N1CCOCC1 returned USP17 inh 1, USP10 inh 0, USP8 block 3, USP30 block 0 and USP28 inh 0.
Screening COc1ccc(-c2cc3c(=O)n(CC(=O)NCCCN4CCCC4)ncn3n2)cc1 returned USP17 inh 60*, USP10 inh -8, USP8 block -1, USP30 block 47* and USP28 inh 10.
`Cc1c(C(=O)Nc2ccccn2)oc2c(Cl)cccc12` gave USP17 inh 33*, USP10 inh 0, USP8 block 0, USP30 block 48* and USP28 inh 23.
Screening COc1c2nc3ccccc3oc-2cc(=O)c1OC returned USP17 inh 71*, USP10 inh 2, USP8 block 58*, USP30 block -13 and USP28 inh 7.
